Prostate diff: activators of LNCaP prostate cell differentiation | flow cytometry side scatter, 4 d | side scatter shift, % at 10 µM | 0.56% of 24,000 active;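 active = side scatter shift above 30%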;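 also: androgen-responsive LNCaP prostate cancer cells in charcoal-stripped serum medium; higher shift means more granular cells and more differentiation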
VLA-4 antagonist: blocks LDV-FITC ligand binding to Mn2+-activated human VLA-4 integrin; P13612; Jurkat cells, LDV-FITC binding with Mn2+, flow cytometry; 100% = Mn2+-driven binding gain fully reversed; inhibition, % at 10 µM (by protocol); 0.2% of 24,000 active; AID 529;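 active = inhibition above 50%; inconclusive = compound itself fluorescent, judged against control cell fluorescence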
FPRL1 ligand: ligands of human FPRL1, also counter-screen for FPR ligands | P25090 | FPRL1-expressing cells, fluorescent ligand binding inhibition, flow cytometry | inhibition, % (test concentration not listed) | 0.3% of 24,000 active | AID 441
Target sequence (P25090 whole entry, looked up): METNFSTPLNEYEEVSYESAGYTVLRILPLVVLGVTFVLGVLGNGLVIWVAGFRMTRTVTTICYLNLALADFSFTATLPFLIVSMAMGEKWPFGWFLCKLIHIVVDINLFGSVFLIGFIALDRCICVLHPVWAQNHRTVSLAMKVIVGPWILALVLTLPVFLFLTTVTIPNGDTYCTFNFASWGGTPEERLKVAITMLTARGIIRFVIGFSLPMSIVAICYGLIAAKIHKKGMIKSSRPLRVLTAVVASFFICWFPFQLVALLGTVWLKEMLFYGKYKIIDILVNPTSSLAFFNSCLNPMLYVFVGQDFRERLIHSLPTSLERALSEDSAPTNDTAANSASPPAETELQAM
Autofluor Jurkat: counter-screen for VLA-4 integrin: compound autofluorescence in Jurkat cells | flow cytometry; hits give high values; 1 = vehicle-only cell background | fluorescence ratio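 (tested at 10 µM compound in the well)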 | 0.61% of 24,000 active;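 active = fluorescence ratio above 2.44, which is 1 plus 3 SD of all ratios; inconclusive = signal too bright to measure linearly, ratio around 10 or more; inactive = fluorescence ratio below 2.44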;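 also: green fluorescence of cells measured with 488 nm excitation and 530 nm emission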
VLA-4 agonist: allosterically activates the human VLA-4 integrin; AID 528; P13612; 24,000 tested, under 10 active; Jurkat cells, LDV-FITC binding, flow cytometry; activation, % at 10 µM (by protocol);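 active = fluorescent ligand binding to cells raised by more than 40% of the manganese-induced maximum; inconclusive = compound's own fluorescence above 85% of the ligand control signal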
FPR ligand: ligands of human FPR, also counter-screen for FPRL1 ligands; AID 440; 0.74% of 24,000 active; inhibition, % (test concentration not listed); FPR-expressing cells, fluorescent ligand binding, flow cytometry; P21462
Target sequence (P21462 whole entry, looked up): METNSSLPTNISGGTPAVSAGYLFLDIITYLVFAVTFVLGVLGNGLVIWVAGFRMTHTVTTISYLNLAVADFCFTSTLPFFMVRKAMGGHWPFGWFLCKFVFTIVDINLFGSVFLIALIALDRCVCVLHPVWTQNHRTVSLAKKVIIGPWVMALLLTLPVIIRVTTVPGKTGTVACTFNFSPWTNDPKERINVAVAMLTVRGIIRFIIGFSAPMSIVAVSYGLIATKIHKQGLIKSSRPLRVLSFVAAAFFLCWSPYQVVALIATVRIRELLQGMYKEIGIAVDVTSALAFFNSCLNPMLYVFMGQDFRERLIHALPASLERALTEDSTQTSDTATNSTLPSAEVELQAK
Of the large screens only hits and unclear results are named; the others gave an inactive call; ! = not active in a repeat. Most compounds without a hit are left out; they make up all but 2.4% or so of the library. Rule as the data show it, unless noted: active = inhibition above about 30%; inconclusive = no clear call, values can overlap the other calls; inactive = below that.

COc1ccc2cc3cc(C(=O)Nc4ccccc4N4CCN(C)CC4)oc3nc2c1	Prostate diff 62, VLA-4 antagonist inconclusive, VLA-4 agonist inconclusive
O=C(CN1C(=O)COc2ccccc21)N(Cc1cccnc1)Cc1ccccc1F	none
CC(=O)N1c2ccc(S(=O)(=O)CCC(=O)O)cc2CC1C (configuration not stated)	VLA-4 antagonist 61
COc1cc(OC)cc(-c2nnc(Nc3nc4c(F)cccc4s3)o2)c1	none
CCCCOc1cc(C(=O)NCCN(CC)CC)c2ccccc2n1	FPR ligand 49!
O=C(O)c1ccc2c(c1)[C@@H]1C=CC[C@@H]1[C@H](c1ccccn1)N2	VLA-4 antagonist inconclusive, VLA-4 agonist inconclusive
COc1ccc(-c2cc(C(F)(F)F)nc(N3CCOCC3)n2)cc1OC	none
C/C(=N\O)C(=O)NCc1ccncc1	VLA-4 antagonist inconclusive, Autofluor Jurkat 6.2, VLA-4 agonist inconclusive
CCOc1cc2[nH]c(=S)n(CCCCC(=O)NCc3ccco3)c(=O)c2cc1OCC	none
Cc1ccc2nc3c(cc(C(=O)NCc4ccccc4)c(=N)n3CCCn3ccnc3)c(=O)n2c1	Prostate diff 31
CCOc1ccc2nc(NC(=O)C3CCCN(S(=O)(=O)c4cccs4)C3)sc2c1 (configuration not stated)	none
N#Cc1c(-c2ccco2)cc(C2CC2)nc1SCC(=O)c1ccccc1	VLA-4 antagonist inconclusive, Autofluor Jurkat 2.5, VLA-4 agonist inconclusive
Cn1c(=O)c2nc(Cl)n(Cc3ccc(Cl)cc3Cl)c2n(C)c1=O	none
CSc1ccc(C2C(C#N)=C(N)Oc3c2ccc(=O)c2c(C)oc(C)c32)cc1 (configuration not stated)	Prostate diff 33, VLA-4 antagonist inconclusive, Autofluor Jurkat inconclusive, VLA-4 agonist inconclusive
CCC(=O)N1CCc2cc(S(=O)(=O)CCC(=O)O)ccc21	none
COCCCN1C(=O)C(O)=C(C(C)=O)C1c1ccccn1 (configuration not stated)	none
CC1(C)Cc2c(sc3c2C2=NCCN2C=N3)CS1	none
COc1ccc(-c2cc(C(F)(F)F)nc(NC3CCCC3)n2)cc1OC	FPRL1 ligand 32
CCOCCCNS(=O)(=O)c1ccc2c(c1)oc(=O)n2CC(=O)OCC	VLA-4 antagonist inconclusive, Autofluor Jurkat 2.5, VLA-4 agonist inconclusive
CCN(CC)CCCNC(CC(=O)O)C(=O)O (configuration not stated)	none
Cc1c(C(=O)NC2CCCc3ccccc32)oc2ccc(S(=O)(=O)N3CCOCC3)cc12 (configuration not stated)	FPR ligand 38
O=C(NCCCN1CCN(c2ccc(F)cc2)CC1)c1cccc(N2CCCC2=O)c1	FPRL1 ligand 31
CCN(CC)c1ccc(C=N/C(C#N)=C(\N)C#N)cc1	VLA-4 antagonist inconclusive, FPRL1 ligand 68, Autofluor Jurkat 5.9, VLA-4 agonist inconclusive
CN(C)c1ccc(/C=C/C(O)=C2/C(=O)N(C)C3(C)CC2c2ccccc2O3)cc1 (configuration not stated)	VLA-4 antagonist inconclusive, Autofluor Jurkat 6.9, VLA-4 agonist inconclusive
CCOC(=O)c1c(-c2ccc(C)o2)csc1NC(=O)CN1CCN(CC)CC1	Prostate diff 34
COc1ccc(C2C(C(=O)c3cccs3)=C(O)C(=O)N2c2nnc(C)s2)cc1OC (configuration not stated)	FPR ligand 36 (no result: Prostate diff, VLA-4 antagonist, Autofluor Jurkat, VLA-4 agonist)
CCOC(=O)c1c(NC(=O)C2C3CCC(O3)C2C(=O)O)sc(C)c1-c1ccc(C)cc1 (configuration not stated)	FPR ligand 46 (no result: Prostate diff, VLA-4 antagonist, Autofluor Jurkat, VLA-4 agonist)
CCOC(=O)Cn1c(=O)oc2cc(S(=O)(=O)Nc3cc(OCC)ccc3OCC)ccc21	VLA-4 antagonist inconclusive, VLA-4 agonist inconclusive
CSc1ccc(C2C(C#N)=C(N)N(c3ccccc3)C3=C2C(=O)CCC3)cc1 (configuration not stated)	none
COc1ccccc1-c1c(C)oc2cc(OC(=O)c3ccco3)ccc2c1=O	FPR ligand 68 (no result: Prostate diff, VLA-4 antagonist, Autofluor Jurkat, VLA-4 agonist)
C1CNCCNCCNCCN1	none
Cc1ccc(CCNC(=O)CN2C(=O)COc3ccccc32)cc1	VLA-4 antagonist 62
CN1CCN(c2ccccc2NS(=O)(=O)c2ccc3c(c2)CCN3C(=O)C2CCC2)CC1	Prostate diff 46
COc1ccc(CCn2c(N)c(C#N)c3nc4ccccc4nc32)cc1OC	VLA-4 antagonist inconclusive, VLA-4 agonist inconclusive
Cc1cccn2c(=O)c3cc(C(=O)NC(C)c4ccccc4)c(=N)n(CCCn4ccnc4)c3nc12 (configuration not stated)	Prostate diff 37
CCOC(=O)Cn1c(=O)oc2cc(S(=O)(=O)Nc3cc(Cl)ccc3OC)ccc21	VLA-4 antagonist inconclusive, FPRL1 ligand inconclusive, Autofluor Jurkat 4.3, VLA-4 agonist inconclusive
Oc1cc(NCc2cccnc2)ccc1-c1nc2ccccc2o1	VLA-4 antagonist inconclusive, Autofluor Jurkat 3, VLA-4 agonist inconclusive
COc1ccc(C(C)NC(=O)C2C(=O)NC3(C)CC2c2ccccc2O3)cc1 (configuration not stated)	none
Oc1[nH]c2ccccc2c1C=NCC1CCCO1 (configuration not stated)	none
CCOc1ccc(NC(=O)c2oc3ccccc3c2NC(=O)C(C)C)cc1	VLA-4 antagonist inconclusive, Autofluor Jurkat 2.5, VLA-4 agonist inconclusive
CNC(=O)c1cc2c(=O)n3cccc(C)c3nc2n1C	VLA-4 antagonist inconclusive, VLA-4 agonist inconclusive
COCCN1Cc2cccc(C(=O)NCc3ccc4c(c3)OCO4)c2C1=O	FPRL1 ligand 33
COc1ccc2cc3cc(C(=O)NCCN4CCN(c5ccccc5F)CC4)oc3nc2c1	VLA-4 antagonist inconclusive, VLA-4 agonist inconclusive
COc1ccc(OC)c(/C=c2\sc3nc(-c4cccs4)nn3c2=O)c1	VLA-4 antagonist inconclusive, Autofluor Jurkat 4.1, VLA-4 agonist inconclusive
COc1ccc(S(=O)(=O)NC(C)C(=O)Nc2cccc(C(C)=O)c2)cc1 (configuration not stated)	FPRL1 ligand 47
COc1ccc(-c2cc3nc(C)c(CCC(=O)N4CCCCC4)c(C)n3n2)c(OC)c1	none
O=C(O)CCCNc1cc(N2CCC3(CC2)OCCO3)c2noc3c2c1C(=O)c1ccccc1-3	VLA-4 antagonist inconclusive, FPRL1 ligand 73, Autofluor Jurkat 5.2, VLA-4 agonist inconclusive, FPR ligand 32
C=CCn1c(/N=C/c2ccc(N(C)C)cc2)nc2ccccc21	VLA-4 antagonist inconclusive, FPRL1 ligand inconclusive, Autofluor Jurkat 4.8, VLA-4 agonist inconclusive, FPR ligand inconclusive
N=c1c(C(=O)NC2CCCC2)cc2c(=O)n3ccccc3nc2n1C1CCCC1	Prostate diff 68, VLA-4 antagonist inconclusive, VLA-4 agonist inconclusive
CCOc1ccccc1Oc1c(C)oc2cc(OC(=O)c3ccco3)ccc2c1=O	FPR ligand 79 (no result: Prostate diff, VLA-4 antagonist, Autofluor Jurkat, VLA-4 agonist)
COC(=O)c1ccc(C(=O)OC)c(NC(=O)c2ocnc2C)c1	none
C/C=C(\CS(=O)(=O)c1ccccc1)S(=O)(=O)c1ccccc1	none
O=C(OC1CCCCC1)c1ccc2c(c1)C1C=CCC1C(C(=O)O)N2 (configuration not stated)	VLA-4 antagonist inconclusive, Autofluor Jurkat 3.8, VLA-4 agonist inconclusive
